Assay results from article PMC4552634, “A New Set of Chemical Starting Points with Plasmodium falciparum Transmission-Blocking Potential for Antimalarial Drug Discovery” (PLoS ONE, 2015).
Like-named read-outs stand apart in the source and are kept apart here. Screen size: about 13,000 compounds; about 3,200 (25%) showed an effect of 50% or more. The list shows a part of the results.

Test system: P. falciparum stage V gametocytes
Parameters: BacTiter-Glo ATP luminescence viability of purified stage V gametocytes in 384-well plates, per cent inhibition versus DMSO
Conditions: 48 h, 5 µM, inhibitor

## ON=C1CCc2cc(-c3nc(-c4ccc(OCCN5CCCCC5)cc4)[nH]c3-c3ccncc3)ccc21 [TCMDC-141174]
  % Inhibition: 1.604%

## CN(CCN(C)CC(O)c1ccc(Cl)c(Cl)c1)CC(O)c1ccc(Cl)c(Cl)c1 (stereo not drawn) [TCMDC-141988]
  % Inhibition: -33.12%

## CC(C)[C@@H](NC(=O)NC1CCC(CCN2C3CCC2CC(OC(=O)C(CO)c2ccccc2)C3)CC1)C(O)(c1ccccc1)c1ccccc1 (stereo partly shown) [TCMDC-136458]
  % Inhibition: 45.88%

## O=C(Nc1ccccc1)Nc1cccc(-c2cc(CNCCc3ccccc3)sc2-c2ccncc2)c1 [TCMDC-135632]
  % Inhibition: -27.66%

## CC(C)c1cccc(OCC2CCN(c3ncc(C(=O)NC4CC4)cc3Cl)CC2)c1 [TCMDC-134260]
  % Inhibition: -10.41%

## OCCN1CCN(Cc2ccc(-c3ccc(-c4nc5ccc(F)cc5[nH]4)cc3)cc2)CC1 [TCMDC-133030]
  % Inhibition: -14.7%

## O=C(Nc1nc2cc(S(=O)(=O)NCc3ccc(Cl)c(Cl)c3)ccc2n1CCCn1ccnc1)c1ccc(Cl)cc1 [TCMDC-141625]
  % Inhibition: -7.697%

## Cc1cccc2nc(-c3ccc(-c4cccc(CN5CCN(CC6CCCN(C)C6)CC5)c4)s3)[nH]c12.O=C(O)C(F)(F)F (stereo not shown) [TCMDC-133909]
  % Inhibition: 55.65%

## COC(=O)/C=C/c1ccc(CC(C)NCC(O)c2cccc(C(F)(F)F)c2)cc1 (stereo not shown) [TCMDC-131448]
% Inhibition
  % Inhibition: -0.1444%

## O=C(NC1CCC(CN2CCC(c3c[nH]c4ccccc34)CC2)CC1)c1cnn(-c2ccccc2)c1-c1ccccc1Cl (stereo not drawn) [TCMDC-140375]
  % Inhibition: 25.23%

## COc1ccccc1-c1cccc(-c2cccc(NC(=O)c3ccc([N+](=O)[O-])o3)c2)n1 [TCMDC-124800]
  % Inhibition: 105.3%

## Cn1c(NC(=O)c2ccc(CNC(=O)c3ccc(O)c(-c4ccc(Cl)c(Cl)c4)c3)cc2)nc2ccccc21 [TCMDC-140881]
  % Inhibition: -6.168%

## CCN(CC)CCOc1ccc(C(O)(C#CC(O)(c2ccc(OCCN(CC)CC)cc2)c2ccc([N+](=O)[O-])cc2)c2ccc([N+](=O)[O-])cc2)cc1 (stereo not shown) [TCMDC-137201]
  % Inhibition: 116.9%

## COc1ccc2nccc(N3CCC(CCNCc4ccc5c(n4)NC(=O)CS5)CC3)c2n1 [TCMDC-141944]
  % Inhibition: 32.25%

## CC(C)C[C@@H](C(=O)Nc1ccc(Cc2ccc(NC(=O)[C@H](CC(C)C)N(C)C(=O)OC(C)(C)C)cc2)cc1)N(C)C(=O)OC(C)(C)C [TCMDC-131871]
  % Inhibition: 6.615%

## CN1CCC(C(=O)Nc2ccc(-c3cccc(-c4nc5ccc(F)cc5[nH]4)c3)cc2)CC1 [TCMDC-132180]
  % Inhibition: 28.01%

## COc1ccc2nccc([C@H](O)CN3CCC(NCc4nc5c(F)cccc5[nH]4)CC3)c2c1 [TCMDC-141062]
  % Inhibition: -21.41%

## O=C(C=Cc1ccc(Cl)c(Cl)c1)NCCCCCN1CCC(CCNC(=O)c2ccc3c(c2)OCO3)CC1 [TCMDC-139568]
  % Inhibition: 96.26%

## Cc1ccccc1C1CCN(C2CCC(NC(=O)c3ccc(-c4cc(C(F)(F)F)nn4C)s3)CC2)CC1 (stereo not shown) [TCMDC-134107]
  % Inhibition: -22.15%

## COc1ccccc1-c1ccc(C(=O)NCC2CCCN(Cc3cccc(C(F)(F)F)c3)C2)s1 (stereo not drawn) [TCMDC-134360]
  % Inhibition: 55.62%

## O=C(/C=C/c1ccc(Cl)c(Cl)c1)NCCCCCCN1CCN(C(=O)Nc2cc(Cl)nc(Cl)c2)CC1 [TCMDC-135891]
  % Inhibition: -18.09%

## CN1CCC(N2CCN(C(=O)c3cccc(-c4cccc(-c5nc6ccccc6[nH]5)c4)c3)CC2)CC1 [TCMDC-132312]
  % Inhibition: 7.191%

## COc1ccc(-c2cc3ncn(CC(=O)N4CCN(c5cccc(OC)c5)CC4)c(=O)c3s2)cc1 [TCMDC-125255]
  % Inhibition: 66.27%

## COc1ccccc1CCN(C)CCN1CCC(NC(=O)c2ccc(-c3ccc(C(F)(F)F)cc3)cc2)CC1 [TCMDC-138797]
  % Inhibition: 43.57%

## CCOc1cc2ccccc2cc1CNCCCCCCNCc1cc2ccccc2cc1OCC [TCMDC-137940]
  % Inhibition: 69.35%

## N#Cc1ccc(N(CCNS(=O)(=O)c2cc(Br)c(Cl)s2)Cc2ccccc2C(F)(F)F)cc1C(F)(F)F [TCMDC-135822]
  % Inhibition: 50.22%

## Brc1cc(CNCCCNc2nc3ccccc3[nH]2)sc1Br [TCMDC-139801]
  % Inhibition: 12.5%

## Cc1cccc2[nH]c(-c3ccc(-c4ccc(CNCC(C)C)cc4)cc3)nc12 [TCMDC-132803]
  % Inhibition: 16.22%

## COCCOc1ccc(Nc2nccc(-c3c(-c4cccc(NC(=O)c5c(F)cccc5F)c4)nn4ccccc34)n2)cc1Cl [TCMDC-135955]
  % Inhibition: -12.66%

## CCOC(=O)c1cn(CC)c2cc(N3CCCCCC3)c(F)cc2c1=O [TCMDC-124160]
  % Inhibition: 58.45%

## CCC(C)CN1CCC(N(C)c2cc(NC(=O)c3cccc(C)c3)ccn2)CC1 (stereo not shown) [TCMDC-134950]
  % Inhibition: -9.268%

## CN(C)c1cc(NC(=O)Nc2ccc(SC(F)(F)F)cc2)c2ccccc2n1 [TCMDC-123994]
  % Inhibition: 86%

## Oc1ccc(-c2ccccc2)cc1CN1CCCCC1 [TCMDC-125510]
  % Inhibition: 85.49%

## C=C[C@H]1CN2CC[C@H]1C[C@H]2[C@H](O)c1ccnc2ccccc12 [TCMDC-123934]
  % Inhibition: 4.056%

## COc1ccc2nccc([C@@H](O)CN3CCC(NCc4ccc5c(c4)oc(=S)n5C)CC3)c2c1 [TCMDC-141186]
  % Inhibition: 1.23%

## CC1(C)CCC(=Cc2ccc(Cl)cc2)CC1(O)Cn1ccnc1 (stereo not shown) [TCMDC-125222]
  % Inhibition: 20.04%

## COc1ccc(-c2ccc(NC(=O)c3ccccc3)cc2)cc1CN1CCCN(C)CC1 [TCMDC-132535]
  % Inhibition: 93.82%

## Cc1cccn2c(=O)c3cc(C(=O)NCCN4CCOCC4)c(=N)n(CCc4ccccc4)c3nc12 [TCMDC-124570]
  % Inhibition: 5.032%

## CC[C@H]1CN2CC[C@@H]1C[C@@H]2[C@@H](O)c1cc(-c2ccc(F)cc2)nc2ccc(OC)cc12 [TCMDC-141379]
  % Inhibition: 96.07%

## Cc1cc(N[C@@H](Cc2ccccc2)C(=O)NCCOc2ccccc2)nc(NCc2ccccc2C)n1 [TCMDC-134906]
  % Inhibition: -0.6796%

## c1cc2nc(CCCCc3nc4ccc(C5=N[C@H]6CCCC[C@H]6N5)cc4[nH]3)[nH]c2cc1C1=N[C@H]2CCCC[C@H]2N1 [TCMDC-137233]
  % Inhibition: 16.03%

## c1cncc(CNc2ncc(-c3ccsc3)c(-c3nccs3)n2)c1 [TCMDC-125368]
  % Inhibition: 23.89%

## CC(C)N(Cc1cnc(N)c(C#N)n1)c1ccc(Cl)c(Cl)c1 [TCMDC-137676]
  % Inhibition: 6.722%

## Nc1cccc(CNCc2ccc(-c3cccc(-c4nc5ccc(C(F)(F)F)cc5[nH]4)c3)cc2)c1 [TCMDC-132929]
  % Inhibition: -69.76%

## CN1CCC(OC(=O)c2cc3cc(-c4ccccc4)ccc3n2S(=O)(=O)c2ccccc2)CC1 [TCMDC-139104]
  % Inhibition: 88.58%

## Oc1ccc(-c2nc3c(N4CCN(Cc5ccccc5)CC4)cccc3n2C2CCNCC2)cc1 [TCMDC-132125]
  % Inhibition: 4.567%

## O=C(/C=C/c1cccc(C(F)(F)F)c1)NCCCCCN1CCN(C(=O)Nc2ccc(Cl)c(Cl)c2)CC1 [TCMDC-135794]
  % Inhibition: -9.962%

## Cc1nc(-c2ccc(C(F)(F)F)cn2)sc1C(=O)N1CCc2cc3nccc(N4CCN5CCC[C@H]5C4)c3cc21 [TCMDC-140330]
  % Inhibition: -2.363%

## Cc1oc(-c2ccccc2)nc1CCOc1ccc(C[C@H](Nc2ccccc2C(=O)c2ccccc2)C(=O)NCc2ccccn2)cc1 [TCMDC-138315]
  % Inhibition: -1.633%

## CC[C@H]1CN2CC[C@H]1C[C@H]2[C@H](O)c1ccnc2ccc(C#N)cc12 [TCMDC-138234]
  % Inhibition: 18.99%

## Cc1cc2c(cc1C(F)(F)F)N(C(=O)Nc1ccc(C(=O)NCCN3CCCC3)cc1)CC2 [TCMDC-139870]
  % Inhibition: 3.174%

## Cc1nnc(NC(=O)c2cn(-c3ccccc3)nc2-c2ccccc2C)o1 [TCMDC-125040]
  % Inhibition: 22.18%

## c1ccc(Oc2ccc(Nc3ccnc4cc(-c5csc(CN6CCCCC6)n5)ccc34)cc2)nc1 [TCMDC-138428]
  % Inhibition: -35.56%

## CN(C)CCNC(=O)c1ccc2c(c1)n(C1CCN(S(=O)(=O)c3ccc(-c4ccccc4)cc3)CC1)c(=O)n2CC1CCCCC1 [TCMDC-135414]
  % Inhibition: 22.96%

## CCN(CCCN1CCCCC1)c1cc(C)nc(Nc2ccc(C)cc2Br)n1 [TCMDC-132441]
  % Inhibition: 94.55%

## COc1ccc2nccc(CCN3CC(O)C(CNCc4ccc5c(n4)NC(=O)CS5)C3)c2n1 (stereo not shown) [TCMDC-136132]
  % Inhibition: 27.64%

## COc1ccc2nccc([C@@H](O)CN3CCC(NCc4nc5ccccc5[nH]4)CC3)c2c1 [TCMDC-140550]
  % Inhibition: 32.31%

## O=C(NCc1cccc(F)c1)Nc1ccc(-c2cccc(-c3nc4ccc(F)cc4[nH]3)c2)cc1 [TCMDC-133296]
  % Inhibition: 0.06231%

## CCOc1cc(Cc2cnc(N)nc2N)cc(OCC)c1OCCCCC(=O)OC [TCMDC-137176]
  % Inhibition: -10.63%

## CC(Cc1ccc(CN2CCN(Cc3ccccc3)CC2)cc1)NCC(O)c1cccc(C(F)(F)F)c1 (stereo not shown) [TCMDC-131534]
  % Inhibition: 42.03%

## CCN(C1CCCCC1)S(=O)(=O)c1ccc(OC)c(N2CCN(C(=O)C(Cl)(Cl)Cl)CC2)c1 [TCMDC-139319]
  % Inhibition: 82.34%

## C=CCN1C(=O)C(=Cc2cc(Br)ccc2O)SC1=Nc1ccccc1 [TCMDC-124119]
  % Inhibition: 53.26%

## O=C(Nc1cccnc1)c1cn(-c2ccccc2)nc1-c1cccs1 [TCMDC-124055]
  % Inhibition: -11.35%

## CCn1ccc2c(N3CCCCS3(=O)=O)cc(C(=O)N[C@@H](Cc3ccccc3)[C@H](O)CNC3CCCCC3)cc21 [TCMDC-135314]
  % Inhibition: 53.3%

## CCN1C(=O)N(CCC(C)C)C2(CCN(Cc3ccc(OC)cc3O)CC2)C1=O [TCMDC-124587]
  % Inhibition: 63.13%

## CCS(=O)(=O)N1CCN(c2nc(-c3ccccc3)nc(COC)c2Cc2ccccc2F)CC1 [TCMDC-124784]
  % Inhibition: -1.025%

## N#Cc1ccc2c(c1)CCN(CCC1CCC(NC(=O)c3cc4ccc(Cl)cc4[nH]3)CC1)C2 (stereo not shown) [TCMDC-139194]
  % Inhibition: -33.95%

## COc1ccc2nccc(N3C[C@H]4C[C@@H]3CN4CCNCc3ccc4c(n3)NC(=O)CS4)c2n1 [TCMDC-134685]
  % Inhibition: 4.783%

## OCC(c1ccccc1)n1c(COc2ccc(Cl)cc2)nc2c(OCCCN3CCCCC3)cccc21 (stereo not drawn) [TCMDC-138596]
  % Inhibition: 103.2%

## CCOc1ccc(C(=O)N2CCOC(CCN3CCC(c4ccccc4)CC3)(c3ccc(Cl)c(Cl)c3)C2)cc1 (stereo not shown) [TCMDC-135344]
  % Inhibition: -65.78%

## CC(C)(C)C1CCC(CC2=C(C(=O)O)c3ccccc3C2=O)CC1 (stereo not shown) [TCMDC-137496]
  % Inhibition: 8.625%

## COc1cc2c(cc1COc1ccccc1)CCN1Cc3cc(OC)c(OC)cc3CC21 (stereo not drawn) [TCMDC-141984]
  % Inhibition: -4.56%

## Cc1cc(NC2CCN(CC3CCCCC3)CC2)nc(Nc2ccccc2Cl)n1 [TCMDC-137017]
  % Inhibition: -7.805%
